# Measurements: ChEMBL document CHEMBL4513216, “Probing the Open Global Health Chemical Diversity Library for Multistage-Active Starting Points for Next-Generation Antimalarials” (ACS Infect Dis, 2020)
# About 8,600 (12%) of roughly 69,000 compounds showed an effect of 50% or more. Only a selection was taken, and strong results are over-represented in it overall.
# Test system: Plasmodium berghei
# Experiment: Screen against P. berghei liver stage (PbLuc), transformed with Luciferase, at 10uM
# Type: functional, HepG2
# Conditions: tested at 10 uM
row,SMILES,INHIBITION [%]
1,Cc1csc(N2CCCN(C(=O)c3ccsc3)CC2)n1,-36.4
2,O=C(COC[C@@]12CCC[C@@H]1CN(C1CCCC1)C2)N1CCCC1,34.9
3,CC(C)NC(=O)CC1COC2(CCN(Cc3ccccc3)CC2)C1 (stereo not given),21.6
4,O=C1COc2cccc(OCc3ccccn3)c2N1,12.3
5,CC(C)n1ccnc1CN1CCOC(CC2CCCCC2)C1 (stereo not given),50
6,CCc1cc(C(=O)N2CCCC2c2nc(C)c(CC)c(O)n2)on1 (stereo not given),-21.4
7,COCCO[C@@H]1CCN(C(=O)c2ccnnc2)[C@H]1Cc1cnn(C)c1,53.4
8,CNC(=O)C(C)(C)N1CCC[C@H]1C(=O)NCC(C)C,27.2
9,COCCNc1nc(N2CCCC2)nc2nccnc12,6.29
10,CCc1nc(C2CCCN2C(=O)c2cc(C3CC3)[nH]n2)no1 (stereo not given),9.32
11,O=C(NC[C@H]1CCCC[C@H]1O)c1cccc2[nH]c(-c3ccco3)nc12,23.3
12,COc1ccc(C(=O)Nc2ccc3c(c2)C(=O)NC3)cc1Br,-64.3
13,CN1[C@@H](c2ccccc2)[C@@H](C(=O)NCc2ccccn2)C[C@@]1(C)C(=O)O,60.1
14,Cc1nc(CN2CCC3(CCCN(C(=O)c4cnccn4)C3)C2)cs1 (stereo not given),-2.46
15,CCN1CCOCC2(CCCN(c3nncs3)C2)C1 (stereo not given),52.3
16,COc1ccccc1OC1CCN(C(=O)C2CCCN(C)C2)CC1 (stereo not given),62.8
17,COc1cccc(N2CCC(CNc3cc(C)nc4ncnn34)C2)c1 (stereo not given),65.5
18,COc1cccc(CN2CCC3(CC2)CCN(C(=O)[C@@H]2CCCO2)C3)c1,-47.9
19,Cc1nc(C)n(CCCNc2ncnc3onc(C)c23)n1,19.2
20,c1cnc(OCc2nnc3n2CCN(CC2CCOCC2)C3)nc1,6.66
21,Cc1ccc(NS(=O)(=O)C=c2[nH]c(=O)n3cccc3c2=O)cc1,-53.7
22,Cc1cccc(COC[C@]23COC[C@H]2CN(c2ncccn2)C3)n1,38.1
23,Cc1ccc(-n2cccn2)cc1S(=O)(=O)N1C[C@H]2CC[C@@H](C1)N(C)C2,48.1
24,COCC1c2c(cnn2CC2CC2)CCN1Cc1ccc(C)o1 (stereo not given),-52.7

row,SMILES,INHIBITION [%]
1,CN(Cc1nnc(-c2ccco2)o1)C(C(N)=O)c1cccc(F)c1 (stereo not given),61.5
2,Nc1cnc(-c2ccc(F)cc2Cl)cn1,38.2
3,COc1ncccc1CNC(=O)c1cc(C)on1,-41.1
4,COCCCN1C(=O)CC[C@H]2CN(Cc3ncc[nH]3)CC[C@H]21,38.8
5,COCC(=O)N1CC[C@@H]2CN(Cc3cccnc3)S(=O)(=O)[C@@H]2CC1,43
6,Cc1nc2c(c(N3CCCC(OCc4ccccn4)C3)n1)CCNCC2 (stereo not given),73
7,Cc1nn(C)c2cn(CC(=O)N3CCN(c4ccccn4)CC3)nc12,30
8,Cn1nccc1CNC(=O)C1CCCCC1,33
9,Cc1cccc(N2CCN(Cc3nc(CC4CC4)no3)CC2)n1,32.7
10,CN(Cc1ccccc1)C(=O)Cn1nc(N2CCSCC2)ccc1=O,-22.9
11,CCN1CCN(C)C2(CCN(Cc3ccc(C)o3)CC2)C1=O,-93.5
12,CCc1nc(CN2CCCC(NCc3nnc(C4CC4)n3C)C2)no1 (stereo not given),1.75
13,N[C@H]1CN(S(=O)(=O)c2cccnc2)C[C@@H]1C1CC1,1.98
14,CCn1ncc2c1CN(C(=O)c1ccc3c(c1)OCO3)CC2COC (stereo not given),50.7
15,CCNC(=O)[C@@H]1C[C@@H](NC(=O)c2ccc(C#N)cc2)CN1CCCSC,-14.3
16,O=C(c1ccno1)N1C[C@@H](F)[C@@H](OCc2nc3ccccc3o2)C1,56.3
17,O=C(NC1=NCCCN1c1ccc(Cl)cc1)c1cccc(Cl)c1,15.1
18,CN1C(=O)CC[C@@H]2N(C(=O)CCc3cccnc3)CCCC[C@@]21C,44.3
19,COCCN(C)C(C(=O)O)c1ccc(C)c(C)c1 (stereo not given),19.4
20,Cc1occc1C(=O)NCCOc1ccc(C(F)(F)F)cn1,27.7
21,Clc1ccc(OCCNCCn2cccn2)cc1,9.14
22,COCc1cc(NCCCSc2nnc(C)s2)ncn1,58.8
23,Cc1cnn(Cc2cc(F)ccc2F)c1NC(=O)CNC(=O)C1CC1,72.3
24,CN1CCOC(CNC(=O)Cc2coc(-c3ccccc3)n2)C1 (stereo not given),-33.9

row,SMILES,INHIBITION [%]
1,c1nc(N2CCCC(Cn3cncn3)C2)c2ccsc2n1 (stereo not given),-17.3
2,COc1ccc(C(=O)C2CCCN(Cc3ccc(C)o3)C2)c(OC)c1 (stereo not given),42.9
3,OCC1CCCN1c1cc(NCc2ccsc2)ncn1 (stereo not given),43.2
4,CCOc1cc(CNc2nnn(C)n2)ccc1OCc1ccc(Cl)cc1,63.1
5,O=C(Nc1cccnc1)C1CCN(c2cc(-n3ccnc3)ncn2)CC1,31.3
6,O=C(NCC1CCCO1)c1ccc(S(=O)(=O)NCCc2cn[nH]c2)cc1 (stereo not given),-17.5
7,Cc1nc(CN2CCCC(NCc3sccc3C)C2)no1 (stereo not given),48.4
8,CCc1nc(CN2CCCCC2C(N)=O)cs1 (stereo not given),-2.43
9,CN(Cc1ccc(Cl)c(Cl)c1)C(=O)CNC(N)=O,-36.3
10,Cc1nn(C)cc1S(=O)(=O)NC1(CN2CCOCC2)CCCCC1,28
11,Cc1ccc(F)c(S(=O)(=O)NCc2cccc(C(=O)N3CCCC3)c2)c1,17.5
12,Cc1cccnc1NC(=O)c1ccc(F)c(S(=O)(=O)NC2CC2)c1,20.9
13,Cc1cccc(N2Cc3c(NC4CCCC4)ncnc3N(C)CC2=O)c1,7.66
14,COCC1CC2(CCN(Cc3ccncc3)CC2)CN1C(C)C (stereo not given),12.6
15,CC(C)Sc1ccc(C(C)Nc2nc3c(cnn3C)c(=O)[nH]2)cc1 (stereo not given),76.8
16,Cc1ncc(C(=O)N2CCCC(C(=O)c3nccn3C)C2)c(O)n1 (stereo not given),-6.01
17,CCc1ncc(C(=O)NCCN2CCNC2=O)cn1,22.285
18,NC(=O)C1CCN(c2nc3nccc(-c4cccnc4)c3c(=O)[nH]2)CC1,47.4
19,COc1c(C2CCCN2Cc2cn3ccsc3n2)c(C)nn1C (stereo not given),65.6
20,Cc1nc(C2CCN(C(=O)CO)CC2)cc(N2CCOCC2)n1,36.8
21,COc1cccc(N2C(=O)CC3(CCCNC3)C2=O)c1 (stereo not given),-33.1
22,Cc1ccccc1CN(C)C(=O)CN1CCCC(Cn2cncn2)C1 (stereo not given),-51.5
